# According to PubChem BioAssay AID619 (University of Pittsburgh Molecular Library Screening Center, 2007):
# Out of some 97,000 compounds screened, about 520 (0.54%) were called active. The list comes from a sample in which actives are over-represented; it also holds similar structures and randomly drawn compounds. A number with no mark means an inactive call.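 Rule for the calls: active = inhibition of 50% or more in the single-concentration screen; inactive = inhibition below 50%.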
# Molecular target: Serine/threonine-protein kinase PLK1 (Homo sapiens) (UniProt P53350)
# Test: human PLK1 kinase inhibitors, primary screen, biochemical, TR-FRET (AID 619);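 note: 0% = DMSO max control and 100% = H-89 dihydrochloride min control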
# Conditions: recombinant PLK1 kinase, TR-FRET peptide phosphorylation; at 10 µM; stronger effect = higher value
# Serine/threonine-protein kinase PLK1 (Homo sapiens), sequence (P53350 whole entry, looked up): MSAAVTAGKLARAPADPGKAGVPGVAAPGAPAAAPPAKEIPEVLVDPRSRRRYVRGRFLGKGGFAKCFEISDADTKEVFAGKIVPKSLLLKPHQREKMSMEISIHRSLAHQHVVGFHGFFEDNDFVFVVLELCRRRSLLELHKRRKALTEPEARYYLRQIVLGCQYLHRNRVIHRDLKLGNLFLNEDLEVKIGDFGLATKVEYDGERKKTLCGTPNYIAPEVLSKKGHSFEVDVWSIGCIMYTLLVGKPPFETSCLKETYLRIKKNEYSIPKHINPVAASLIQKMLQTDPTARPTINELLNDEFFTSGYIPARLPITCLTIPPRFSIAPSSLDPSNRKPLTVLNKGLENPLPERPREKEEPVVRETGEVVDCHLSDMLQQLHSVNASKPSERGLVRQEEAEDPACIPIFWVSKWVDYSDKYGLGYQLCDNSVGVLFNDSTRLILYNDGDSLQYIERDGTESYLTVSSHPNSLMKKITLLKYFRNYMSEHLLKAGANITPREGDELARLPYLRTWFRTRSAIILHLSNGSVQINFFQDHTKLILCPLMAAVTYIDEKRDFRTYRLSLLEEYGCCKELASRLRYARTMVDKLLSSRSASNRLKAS
row,SMILES,inhibition
1,CCCc1nnc(NC(=O)CN2C(=O)c3ccccc3S2(=O)=O)s1,-11%
2,CC1CCN(S(=O)(=O)c2ccc(S(=O)(=O)NCc3ccco3)cc2)CC1,-3.69%
3,O=C(CSCc1ccc([N+](=O)[O-])cc1)Nc1cccc(C(=O)Nc2ccccc2C(=O)O)c1,-6%
4,CSc1nc(C)nc2c1c(=O)n(C)c(=O)n2C,68.3% (active)
5,CCn1c(C)nc2c1C(=O)c1ccccc1C2=O,-6.21%
6,Cc1ccc(N2C(=O)C(Cc3ccccc3)NC2=S)cc1 (stereo unspecified),-4.76%
7,N#CCCN(CCC#N)c1nnc(-c2ccccc2)s1,-13.8%
8,CCOC(=O)c1c(NC(=S)Nc2ccccc2)sc2c1CCN(C)C2,-13.1%
9,COc1ccc(-n2cnc3cc(NCc4ccco4)ccc32)cc1,-1.91%
10,Cc1ccc(Nc2nc(C)cc(C)c2C(N)=O)cc1,-8.3%
11,CCN(CC)C(=O)CSc1nnc(C2CCCCC2)o1,-6.95%
12,CCN1CCN(C(=O)C2(NC(=O)Nc3cccc(F)c3)CCCCC2)CC1,-9.1%
13,O=C(Nc1ccc(S(=O)(=O)N2CCc3ccccc3C2)cc1)c1ccccc1,-9.1%
14,C[N+]1(CCNC(=O)/C=N/O)CCCCC1,95.9% (active)
15,CN1CCN(c2ccc([N+](=O)[O-])c(Sc3nc4ccccc4[nH]3)c2)CC1,-5.67%
16,COc1ccc(C2=NOC3(CC(=O)N(c4ccc(Cl)cc4)C3=O)C2)c(OC)c1 (stereo unspecified),-9.65%

row,SMILES,inhibition
1,O=C(CN1C(=O)c2ccccc2S1(=O)=O)N1CCc2ccccc21,-11.2%
2,CC(=O)c1cnn(-c2cc(Oc3ccc(F)cc3)ncn2)c1C,-5.47%
3,CCCC(=O)n1nc(-c2ccccc2)nc1N,-4.99%
4,COc1ccc(C2CC(c3ccc(C)cc3)Nc3nc(N)nn32)cc1 (stereo unspecified),-3.47%
5,CCOC(=O)N1CCN(Cc2nc(N)nc(Nc3ccc(C)cc3)n2)CC1,-13.1%
6,FC(F)(F)c1cc(C(F)(F)F)c2ccc(N3CCN(c4ccccc4)CC3)nc2n1,-4.18%
7,CCn1c(SCC(=O)Nc2ccc(OC)c(OC)c2)nnc1-c1c[nH]c2ccccc12,-21.5%
8,Cc1ccnc(N2C(=O)c3ccccc3C2Nc2ccc3c(c2)OCCO3)c1 (stereo unspecified),75.7% (active)
9,CCOc1ccc(S(=O)(=O)N2CCCCCC2)c2ccccc12,-17.7%
10,O=C(Nc1ccc(F)c(Cl)c1)C1CCN(S(=O)(=O)c2cccnc2)CC1,-7.65%
11,Cc1ccc(N2C(=O)S/C(=C/c3cn(C)c4ccccc34)C2=O)cc1,-7.68%
12,Cc1nn(C)c(Oc2ccccc2)c1[N+](=O)[O-],-6.21%
13,CCNC(=S)N1CCN(C(=O)c2ccco2)CC1,-10.9%
14,O=C1c2ccccc2C(Nc2ccc3c(c2)OCCO3)N1Cc1ccco1 (stereo unspecified),-13.3%
15,Cc1cc(C)c(OCC(=O)N/N=C/c2ccco2)c(C)c1,6.14%
